Measurements taken from the OligoGym collection.

target: ABCD4; assay: pooled miR-30 sensor sort-seq; sequence = guide strand; details: shRNA
Note: reference of the scale not given here.

Sequence | sensor-assay potency score (higher = more potent)
TAGTAGACGAGGGTGAACGGGG | -0.612
ATCTGCATGTGCTTGAACCTAA | -0.448
TCTCATCATCGGCAGAACCTGA | -0.963

target: ABCG2; assay: as above; details: shRNA

Sequence | sensor-assay potency score (higher = more potent)
TAACTCTTGAATGACCCTGTTA | -0.548
TTCTATGAGTGGCTTATCCTGC | -0.526
TTGAAGACTGTGATCTTCTTCT | 0.497
TTCAGCTTTTGTCTCTTTGTAG | -0.298
TATAATACTTGGTAACATCCTC | 0.377
TACGACTGTGACAATGATCTGA | 0.524
TTTGTCTCTTTGTAGAAGGAGG | -1.31
TAATATTTCTTTCTCAACTGGT | 0.563
TTTAAAGTCTTCTTCTCTGTTT | -0.358
AACATCATCTTGTACCACGTAA | -0.468
TTACCAAATATTCTTCGCCAGT | -1.15
TGAGATTGACCAACAGACCTGA | 0.275

target: ABHD14A; assay: as above; details: shRNA

Sequence | sensor-assay potency score (higher = more potent)
TCCATGAAGCAGCACCACCTCC | -1.75
ATGGCCTGCATTGCGTAGCTTC | -1.76
TGAGTGGGAGCACCTCGCGGTA | -1.68
TTGCGTAGCTTCACCACAGAGT | 0.297
GAGGTCTGTACCACAGTCGGGC | -1.45
TAAGGGTTGGAGTCTTCACAGC | -1.08
TGCATTGCGTAGCTTCACCACA | -1.6
TCGAGCCAGGATGTGGTCCAGC | -1.4
TTGAGTGGGAGCACCTCGCGGT | 0.0609
TCTGTGACAGTAGCTGCAGTGT | -1.16
TAGCTTCACCACAGAGTGGTTG | -1.24

target: ABHD14B; assay: as above; details: shRNA

Sequence | sensor-assay potency score (higher = more potent)
TCCATATACAATCAGAGCTGGA | -1.62
TGGACTGATCACAACCGGGGGG | -0.281
AAAGCTGGTCTGACCCATGGGG | -0.273
TTCTGCCAGGTCTCGGAGGAGA | -1.13
TTGATTTTGTCAGTGCAGATGG | -0.728
TGGTTTGTCCAGGTAACAGGGG | -0.958
TAGTTGGCAGCATTGATTTTGT | -0.754
CTGGTCTCCATATACAATCAGA | -2.16
TGCTTCAGGTGCTCAAAGCTGG | -0.768
TTTGTCCAGGTAACAGGGGTGC | -1.14
TTCAGGTGCTCAAAGCTGGTCT | -0.558
ATAGTTGGCAGCATTGATTTTG | -0.758
